Bioassay records from PubChem.
Mtb FBA inh: inhibits M. tuberculosis FBA enzyme; inhibition, % at 1 µM; 360,000 tested, 2.3% active; P9WQA3; purified M. tuberculosis FBA, fluorescence read-out; in the data active = inhibition above about 27%
GDH-TPI inh: GDH-TPI coupled enzyme inhibition counter-screen | GDH-TPI coupled enzyme counterscreen, NADH absorbance | 360,000 tested, 1.2% active | AID 588335 | inhibition, % at 4.8 µM; in the data active = inhibition above about 30%
RecA intein inh: blocks M. tuberculosis RecA intein splicing; P9WHJ3; cell-free RecA intein splicing, fluorescence; inhibition, % (concentration not given with the values); 290,000 tested, 0.75% active; in the data active = inhibition above about 30%
Mtb betalactam: beta-lactam sensitization of Mtb H37Rv; inhibition, % at 25 µM; M. tuberculosis H37Rv growth with meropenem, percent inhibition; 330,000 tested, 0.27% active; call rule not given here;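 note: growth measured after seven days incubation then overnight dye step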
UGM FP inh: inhibitors of M. tuberculosis UDP-galactopyranose mutase; 320,000 tested, 0.06% active; inhibition, % at 10 µM; purified UGM, fluorescence polarization probe displacement; AID 504406; P9WIQ1; in the data active = inhibition above about 10%, passing the limit was not always enough
Rv3671c inh: inhibitors of M. tuberculosis serine protease Rv3671c; P9WHR9; inhibition, % at 5.96 µM; 320,000 tested, 0.048% active; AID 2606; in the data active = inhibition above about 38%;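 note: extracellular domain of Rv3671c used as enzyme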
Hits are given with their value. A selection: hits, their analogues and other compounds. The true share with any hit is near 4%.

For Cc1ccccc1C(=O)N=c1sccn1C the results were Mtb FBA inh inactive, GDH-TPI inh inactive, RecA intein inh inactive, Mtb betalactam inactive, UGM FP inh inactive and Rv3671c inh inactive.
N#CC1=C(N)OC2=C(C(=O)CCC2)C1c1ccoc1 (stereo not drawn) was read as Mtb FBA inh inactive, GDH-TPI inh inactive, RecA intein inh inactive, Mtb betalactam inactive, UGM FP inh inactive and Rv3671c inh inactive.
For Cc1nn(-c2ccc(F)cc2)c(Cl)c1/C=C1\C(=O)Nc2ccccc21 the results were Mtb FBA inh inactive, GDH-TPI inh inactive, RecA intein inh inactive, Mtb betalactam inactive, UGM FP inh inactive and Rv3671c inh inactive.
`CCc1nnc(NC(=O)c2ccc(NS(=O)(=O)c3ccccc3)cc2)s1` gave Mtb FBA inh inactive, GDH-TPI inh 34, RecA intein inh inactive, Mtb betalactam inactive, UGM FP inh inactive and Rv3671c inh inactive.
For CN(Cc1c(C(=O)N/N=C/c2ccccc2O)nnn1-c1nonc1N)C1CCCCC1 the results were Mtb FBA inh inactive and GDH-TPI inh inactive.
`O=[N+]([O-])c1ccc(S(=O)(=O)Nc2nc3ccccc3nc2Nc2ccccc2)cc1` gave Mtb FBA inh inactive, GDH-TPI inh inactive, Mtb betalactam inactive, UGM FP inh inactive and Rv3671c inh inactive.
`CC(C)CC1NC(=O)c2cc(Cl)ccc2-n2c1nc1cc(F)ccc1c2=O` (stereo not drawn) gave Mtb betalactam inactive, UGM FP inh inactive and Rv3671c inh inactive.
`CN(C)Cc1ccccc1CNC(=O)c1ccc(Cl)c(S(=O)(=O)NC2CC2)c1` gave Mtb FBA inh inactive and GDH-TPI inh inactive.
Screening N#CC1=C(N)SC2(CCCCC2)SC1c1ccccc1 (stereo not drawn) returned Mtb FBA inh inactive, GDH-TPI inh inactive, RecA intein inh inactive, Mtb betalactam inactive, UGM FP inh inactive and Rv3671c inh inactive.
For Cc1c(OCC(=O)OC(C)(C)C)ccc2c3c(c(=O)oc12)CCC3 the results were Mtb FBA inh inactive, GDH-TPI inh inactive, RecA intein inh inactive, Mtb betalactam inactive, UGM FP inh inactive and Rv3671c inh inactive.
Screening CN(C)c1ccc2c(c1[N+](=O)[O-])Cc1ccccc1-2 returned Mtb FBA inh inactive and GDH-TPI inh inactive.
For COc1cccc(CN(C)C(=O)C2CCCN(C(=O)c3ccc(Cl)cc3)C2)c1 (stereo not drawn) the results were Mtb FBA inh inactive and GDH-TPI inh inactive.
Cc1ccc(SCC(=O)N2N=CCC2c2ccccc2)cc1 (stereo not drawn) was read as Mtb FBA inh inactive, GDH-TPI inh inactive, RecA intein inh inactive, Mtb betalactam inactive, UGM FP inh inactive and Rv3671c inh inactive.
CCOc1ccc(C2/C(=C(\O)c3ccc4c(c3)OCCO4)C(=O)C(=O)N2CCN2CCOCC2)cc1OC (stereo not drawn) was read as Mtb FBA inh inactive, GDH-TPI inh 34.0, RecA intein inh inactive, Mtb betalactam inactive and UGM FP inh inactive.
`COc1ccc(C(CNC(=O)CN2C(=O)NC3(CCCC3)C2=O)N(C)C)cc1` (stereo not drawn) gave Mtb FBA inh inactive, GDH-TPI inh inactive, RecA intein inh inactive, Mtb betalactam inactive, UGM FP inh inactive and Rv3671c inh inactive.
Cc1ccc(C)c(/C(O)=C2\C(=O)C(=O)N(CCCN3CCOCC3)C2c2cccnc2)c1 (stereo not drawn) was read as Mtb FBA inh inactive, GDH-TPI inh 53.5 and RecA intein inh inactive.
Screening CCN(CC)c1ccc2c(Cl)c(Br)c(=O)oc2c1 returned Mtb FBA inh inactive, GDH-TPI inh inactive, RecA intein inh inactive, Mtb betalactam inactive, UGM FP inh inactive and Rv3671c inh inactive.
Screening COCCN1C(=O)C(=O)/C(=C(/O)c2ccc(S(=O)(=O)N3CCOCC3)cc2)C1c1ccc(O)cc1 (stereo not drawn) returned Mtb FBA inh inactive, GDH-TPI inh 32.9, RecA intein inh inactive, Mtb betalactam inactive, UGM FP inh inactive and Rv3671c inh inactive.
For CCOC(=O)c1ccc(-c2c(-c3ccccc3OC)oc3ccccc23)cc1F the results were Mtb FBA inh 28, GDH-TPI inh inactive, Mtb betalactam inactive, UGM FP inh inactive and Rv3671c inh inactive.
`COc1ccc2cc3cc(C(=O)NCc4cccnc4)oc3nc2c1` gave Mtb FBA inh active, GDH-TPI inh inactive, RecA intein inh inactive, Mtb betalactam inactive, UGM FP inh inactive and Rv3671c inh inactive.
CN(c1ccccc1)c1ccc(/C=N/NC(=O)CC#N)cc1 was read as Mtb FBA inh inactive, GDH-TPI inh 31, RecA intein inh inactive, Mtb betalactam inactive, UGM FP inh inactive and Rv3671c inh inactive.
`COc1cc(/C=N\NC(=O)c2sc(N)nc2C)cc(OC)c1OC` gave Mtb FBA inh inactive, GDH-TPI inh 41, RecA intein inh inactive, Mtb betalactam inactive, UGM FP inh inactive and Rv3671c inh inactive.
For Nc1nc(NCCc2ccccc2)nc(NCc2ccccc2)c1[N+](=O)[O-] the results were Mtb FBA inh inactive, GDH-TPI inh inactive, RecA intein inh inactive, Mtb betalactam inconclusive, UGM FP inh inactive and Rv3671c inh inactive.
`CCOC(=O)COc1cc(OCC(=O)OCC)c2c3c(c(=O)oc2c1)CCCC3` gave Mtb FBA inh 160, GDH-TPI inh inactive, RecA intein inh inactive, Mtb betalactam inactive and UGM FP inh inactive.
`COc1ccc(/C=C/C(=O)Nc2ccc(C)c(S(=O)(=O)N3CCOCC3)c2)cc1` gave Mtb FBA inh inactive, GDH-TPI inh 33, Mtb betalactam inactive and Rv3671c inh inactive.
Screening O=C(OCC(=O)N1CCCc2ccccc21)c1ccccc1OC(F)F returned Mtb FBA inh inactive, GDH-TPI inh inactive, Mtb betalactam inactive, UGM FP inh inactive and Rv3671c inh inactive.
Screening CSc1nc(SCc2ccccc2)[nH]c(=O)n1 returned Mtb FBA inh inactive and GDH-TPI inh inactive.
O=C(NNC(=O)c1ccccc1O)c1cccc(Br)c1 was read as Mtb FBA inh inactive, GDH-TPI inh 30.8, RecA intein inh inactive, Mtb betalactam inactive, UGM FP inh inactive and Rv3671c inh inactive.
`O=C(O)CSCC(=O)Nc1ccc(-c2nc3ccccc3s2)cc1` gave Mtb FBA inh 115.9, GDH-TPI inh inactive, RecA intein inh inactive, Mtb betalactam inactive, UGM FP inh inactive and Rv3671c inh inactive.
`CCn1c(C)cc(/C=C2\NC(=O)N(Cc3ccc(Cl)cc3)C2=O)c1C` gave Mtb FBA inh inactive, GDH-TPI inh inactive, RecA intein inh inactive, Mtb betalactam inactive, UGM FP inh inactive and Rv3671c inh inactive.
`CCCc1c(C(=O)N/N=C/c2cccc3ccccc23)nnn1-c1nonc1N` gave Mtb FBA inh inactive, GDH-TPI inh 32, RecA intein inh inactive, Mtb betalactam inactive, UGM FP inh inactive and Rv3671c inh inactive.
For Cc1c(NC(=O)c2ccc(=O)oc2)c(=O)n(-c2ccccc2)n1C the results were Mtb FBA inh inactive, GDH-TPI inh 32.6, RecA intein inh inactive, Mtb betalactam inactive, UGM FP inh inactive and Rv3671c inh inactive.
`Cc1ccc(-c2nc(C#N)c(N3CCCCC3)o2)cc1` gave Mtb FBA inh 137, GDH-TPI inh inactive, RecA intein inh inactive, Mtb betalactam inactive, UGM FP inh inactive and Rv3671c inh inactive.
Screening CCN(C(=O)c1cc2c(=O)n3cccc(C)c3nc2s1)C1CCCCC1 returned Mtb FBA inh inactive, GDH-TPI inh inactive, RecA intein inh inactive, Mtb betalactam inactive, UGM FP inh inactive and Rv3671c inh inactive.
